# Hits are enriched below; roughly 2.4% of the tested compounds scored in any of these assays.
# NOD2 RIPK2 PPI = NOD2-RIPK2 binding disruptors in cells, primary screen, fluorescence, CHO cells, BLA complementation | CCF4 ratio | Receptor-interacting serine/threonine-protein kinase 2 (Homo sapiens), O43353 | 360,000 compounds, 0.38% hits | inhibition, % at 4.98 µM | AID 624267, 2012; in the data active means inhibition above about 21%;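 further: 0% = vehicle only and 100% = reference blocker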
# Target sequence (O43353 whole entry, looked up): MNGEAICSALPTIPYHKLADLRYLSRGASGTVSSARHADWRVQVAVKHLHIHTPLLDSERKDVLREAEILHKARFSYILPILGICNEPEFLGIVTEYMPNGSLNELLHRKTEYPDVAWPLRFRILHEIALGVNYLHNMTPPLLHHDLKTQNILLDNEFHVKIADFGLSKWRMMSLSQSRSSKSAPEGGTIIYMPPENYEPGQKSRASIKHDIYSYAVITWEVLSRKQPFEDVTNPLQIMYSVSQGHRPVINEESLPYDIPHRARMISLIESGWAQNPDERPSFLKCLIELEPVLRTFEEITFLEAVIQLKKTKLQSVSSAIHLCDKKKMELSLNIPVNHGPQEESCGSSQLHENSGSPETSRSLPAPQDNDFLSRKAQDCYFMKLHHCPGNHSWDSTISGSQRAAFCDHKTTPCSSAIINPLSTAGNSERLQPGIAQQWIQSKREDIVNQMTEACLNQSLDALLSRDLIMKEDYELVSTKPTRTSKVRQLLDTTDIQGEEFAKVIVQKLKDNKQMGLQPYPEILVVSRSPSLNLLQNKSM
# HTR2A ag = mouse Htr2a agonists via beta-arrestin recruitment, primary screen, cell-based, luminescence | CHO-K1 mHTR2A beta-arrestin complementation; percent of 30 µM serotonin response | activation, % at 7.6 µM | 360,000 compounds, 0.66% hits | AID 624169, 2012;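 active means activation above a run cutoff, the mean activation of all tested compounds plus 3 SD, cut at about 14% in these data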;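 further: 0% = plate median of compound wells and 100% = 30 µM serotonin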
# TLR4 MyD88 comp = inhibitors of TLR4-MyD88 association in cells, primary screen, cell-based, HeLa CL3-4, BLA complementation, FRET ratio; inhibition, % at 8.4 µM; AID 861, 2007; HeLa CL3-4 TLR4/MyD88 BLA complementation; 200,000 compounds, 0.18% hits; in the data active means inhibition above about 25%;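 further: 0% = vehicle and 100% = reference inhibitor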
# TMEM16A inh = TMEM16A chloride channel inhibitors, primary screen, cell-based, HTS | 310,000 compounds, 1.2% hits | HEK293 TMEM16A/YFP iodide influx fluorescence, ionomycin | normalized B-score (activity score, 25-100; higher = stronger inhibition) at 10 µM | Anoctamin-1 (Mus musculus), Q8BHY3;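 active means ratio plate-corrected score three or more library SD toward inhibition, starting fluorescence score within five deviations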;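 further: score derived from kinetic fluorescence span divided by baseline fluorescence per well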
# TLR9-MyD88 inh = inhibitors of TLR9-MyD88 association in cells, primary screen, cell-based, CHO, BLA complementation, fluorescence. AID 504734, 2011. inhibition, % at 4.98 µM. CCF4 FRET ratio. 340,000 compounds, 0.21% hits. Toll-like receptor 9 (Homo sapiens) + Myeloid differentiation primary response protein …;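 active means inhibition above the mean over all tested compounds plus 3 SD, cut at about 21% in these data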;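 further: 0% = DMSO only wells and 100% = clavulanate BLA inhibitor control wells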
# ANO1 activ = TMEM16A chloride channel activators or potentiators, primary screen, cell-based, HTS. Anoctamin-1 (Mus musculus), Q8BHY3. HEK293 TMEM16A/YFP-H148Q/I152L, iodide quench fluorescence; active compounds read low. B-score at 10 µM. 340,000 compounds, 0.3% hits;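 active means fluorescence-ratio B-score plate-corrected deviation score at least 3 library SD below zero, with starting fluorescence score within 5 deviations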;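 further: channel opened by trigger with iodide after compound preincubation; score built on the fluorescence ratio of max minus min over baseline; more negative score means more quench and so TMEM16A activation or potentiation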
# TLR9-MyD88 cf = TLR9-MyD88 association inhibitors, retest, confirmation, cell-based, CHO, BLA complementation, fluorescence, triplicate; AID 540250, 2011; shares compounds with TLR9-MyD88 inh; CCF4 FRET ratio; 680 compounds, 51% hits; inhibition, % at 4.98 µM;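 active means mean inhibition across three repeats above about 21% taken from the earlier screen, limit read from the data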;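 further: blue over green emission ratio reports constitutive TLR9 MyD88 association via BLA complementation; 0% = DMSO vehicle wells and 100% = clavulanate BLA inhibitor wells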
# BLA counter-1 = beta-lactamase reporter inhibitors in CHO cells, artefact control for TLR9-MyD88 binding inhibitor project, cell-based, fluorescence; shares compounds with TLR9-MyD88 inh; CHO-BLA cells, CCF4 FRET ratio, BLA reporter; inhibition, % at 4.98 µM; 680 compounds, 7% hits;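 active means mean inhibition above a 50% cutoff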;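 further: counterscreen of TLR9-MyD88 hits on CMV-driven BLA in CHO-K1 cells; 0% = DMSO alone and 100% = clavulanate blocking BLA; higher means less blue over green ratio so more BLA blockade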
# TLR9 CHO cytotox = CHO cell viability loss – luminescence, single concentration, cytotoxicity control for TLR9-MyD88 binding inhibitor project; shares compounds with TLR9-MyD88 inh; TLR9-MyD88 CHO cells cytotoxicity; inhibition, % at 4.98 µM; 680 compounds, 39% hits; in the data active means inhibition above about 11%
# NOD2 RIPK2 conf = NOD2-RIPK2 binding disruptors, retest, confirmation, fluorescence, CHO cells, BLA complementation, triplicate; inhibition, % at 4.98 µM; AID 624370, 2012; shares compounds with NOD2 RIPK2 PPI; 1,200 compounds, 70% hits; CCF4 FRET;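 active means mean inhibition across replicates above a set limit taken from the earlier primary screen, cut at about 21% in these data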;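 further: 0% = DMSO-only wells and the high end = clavulanate BLA-blocked wells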
# BLA counter-2 = NOD2-RIPK2 counterscreen BLA reporter activity. shares compounds with NOD2 RIPK2 PPI. CHO BLA reporter, CCF4 FRET ratio. inhibition, % at 4.98 µM. 1,200 compounds, 57% hits;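 active means mean inhibition above the low-control mean inhibition plus three low-control SD, cut at about 11% in these data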;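 further: 0% = DMSO only wells and 100% = clavulanate high control wells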
# Starred values were filed as active, the others as inactive; i = inactive; . = no result given; ! = not confirmed by another sample.
SMILES,NOD2 RIPK2 PPI,HTR2A ag,TLR4 MyD88 comp,TMEM16A inh,TLR9-MyD88 inh,ANO1 activ,TLR9-MyD88 cf,BLA counter-1,TLR9 CHO cytotox,NOD2 RIPK2 conf,BLA counter-2
CCN(c1ccccc1)S(=O)(=O)c1ccc(NC(=O)c2nc(S(C)(=O)=O)ncc2Cl)cc1,97*,-9,.,i,61*,-7.6*,59*,39,100*,98*,49*
Cc1cc(C)n(C(=O)CNC(=O)c2ccc(Cl)cc2Cl)n1,-7,5,.,i,6,i,.,.,.,.,.
CC1=Nc2ccc(C)cc2/C1=C/c1c(N)n2oc(C)cc2nc1=O,55*,2,-8,i,21*!,i,15,19,4,42*,29*
Cc1ccccc1-n1c(C)cc(/C=N/Nc2ccc([N+](=O)[O-])cn2)c1C,28*,-4,24,i,37*,i,21*,25,10*,38*,40*
O=C(Nc1cccc2c1C(=O)NC2=O)c1ccc(S(=O)(=O)N2CCCC2)cc1,22*,1,22,i,38*,i,9,13,4,34*,43*
N#Cc1c([N+](=O)[O-])cc([N+](=O)[O-])cc1S(=O)(=O)Cc1ccccc1,86*,-6,.,.,46*,i,40*,23,98*,92*,34*
Cc1ccc([C@H]2C(C(=O)O)=CC[C@@H](c3ccc(C(C)C)cc3)N2S(=O)(=O)c2ccc(C)cc2)cc1,-6,4,.,.,0,.,.,.,.,.,.
C=CC[C@]12CCc3sccc3C1N(c1ccc(C(=O)OCC)cc1)C2=O (some centres not stated),0,0,.,.,-1,i,.,.,.,.,.
O=C(NC1CC1)c1cccc2c1C(=O)c1ccc(N3CCC(Cc4ccccc4)CC3)cc1S2(=O)=O,34*,3,.,.,32*,i,21,25,2,45*,50*
O=c1[nH]c(C2CCN(S(=O)(=O)c3ccccc3F)CC2)nc2c1nnn2Cc1ccc2c(c1)OCCO2,-5,-3,.,i,-2,i,.,.,.,.,.
Cc1ccc(-n2sc3cc(F)ccc3c2=O)c(C)c1,38*,3,.,.,30*,.,19,-1,85*,26*,15*
COc1cccc(CNC(=O)Cn2ccc3cc(S(=O)(=O)N4CCCC4)ccc32)c1,-2,-2,.,i,-17,i,.,.,.,.,.
Nc1c(C(=O)N2CCCC2)sc2nc(-c3ccccc3)ccc12,34*,-1,.,i,30*,i,32*,30,5,52*,61*
Cc1cc(=O)oc2cc(Nc3ccccc3)ccc12,-4,-6,6,i,-9,i,.,.,.,.,.
